Source: PubChem BioAssay (NCI)
About 83,000 compounds went through this panel and 20% of them were active in at least one assay; those are over-represented in the sample as a whole.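 Single-concentration screen, 48 h exposure, 96-well plates. Endpoint: percent growth. Below 10 = active.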 The source made the active and inactive calls.

Experiments:
Test in all cases: NCI-60 one-dose screen, 48 h (100 = growth as untreated, 0 = no growth, -100 = all killed)
Conditions in all cases: 10 µM unless noted
T-47D breast = tested on: T-47D breast
BT-549 breast = tested on: BT-549 breast
MDA-MB-435 melanoma = tested on: MDA-MB-435 melanoma
MCF7 breast = tested on: MCF7 breast
HCT-116 colon = tested on: HCT-116 colon
HCC-2998 colon = tested on: HCC-2998 colon
KM12 colon = tested on: KM12 colon
SW-620 colon = tested on: SW-620 colon

Measured: growth

Cc1ccc(-c2nc(C(Cl)Cl)n3nc(-c4ccccc4)cc3n2)cc1
inactive: BT-549 breast 70.8% | MDA-MB-435 melanoma 15.4% | MCF7 breast 18.9% | HCC-2998 colon 23.3%
active: T-47D breast -6.55% | HCT-116 colon 9.65% | KM12 colon 0.685%

CN(CCCCN(C[C@H]1Cc2ncccc2CN1)[C@H]1CCCc2cccnc21)C1CCC(F)(F)CC1
inactive: T-47D breast 99.2% | BT-549 breast 85.8% | MDA-MB-435 melanoma 108% | MCF7 breast 83.7% | HCT-116 colon 71.1% | HCC-2998 colon 88.7% | KM12 colon 88%

COc1ccc(/C=N\NC(=O)CN2CCN(c3cc4c(cc3F)c(=O)c(C(=O)N/N=C/c3ccc(OC)c(OC)c3)cn4C3CC3)CC2)cc1OC
active: T-47D breast 3.79% | BT-549 breast -11.1% | MDA-MB-435 melanoma -49.7% | MCF7 breast -4.9% | HCC-2998 colon -10.8% | KM12 colon 7.04%
inactive: HCT-116 colon 13.3%

COc1cccc(/C=C2\Oc3cc(OCCCN4CCCC4)ccc3C2=O)c1OC
inactive: T-47D breast 97.2% | BT-549 breast 87.7% | MDA-MB-435 melanoma 99% | MCF7 breast 87% | HCT-116 colon 83.7% | HCC-2998 colon 113% | KM12 colon 102%

CC(=O)c1cc2c(N)c(C(=O)Nc3cccc4c3OCCO4)sc2nc1C
inactive: T-47D breast 56% | BT-549 breast 103% | MDA-MB-435 melanoma 24.1% | MCF7 breast 94.9% | HCT-116 colon 96.4% | HCC-2998 colon 95% | KM12 colon 98.7%

Cn1c2ccc(Br)cc2c2c3c(c4c5ccccc5[nH]c4c21)C(=O)N(O)C3=O
active: T-47D breast -24.1% | BT-549 breast -85.2% | MDA-MB-435 melanoma -59.3% | SW-620 colon -12.2% | HCT-116 colon -34.7% | HCC-2998 colon -87.4% | KM12 colon -65.8%

COc1ccc(S(=O)(=O)Nc2cc(/C=C\c3cc(OC)c(OC)c(OC)c3)cc(OC)c2OC)cc1
active: MDA-MB-435 melanoma -26.3% | HCT-116 colon 5.64%
inactive: T-47D breast 86.6% | BT-549 breast 26.6% | SW-620 colon 26.4% | HCC-2998 colon 17.7% | KM12 colon 10%

COc1ccc(CNCCCN2C(=O)c3ccc4c5c(ccc(c35)C2=O)C(=O)N(CCCNCCCCNCCCN)C4=O)c(OC)c1OC
inactive: BT-549 breast 60.4% | KM12 colon 21.2%
active: T-47D breast -44.4% | MDA-MB-435 melanoma -39.1% | MCF7 breast -19.7% | HCT-116 colon 6.94% | HCC-2998 colon -3.52%

CCOC(=O)c1ccc2c(c1)c1c(C)c3cccnc3c(C)c1n2C
inactive: T-47D breast 44.9% | BT-549 breast 79.5% | MDA-MB-435 melanoma 73.4% | SW-620 colon 34% | HCT-116 colon 23% | HCC-2998 colon 86.9% | KM12 colon 61.4%

CC(C)CSc1nc(NN)c(C#N)c(-c2ccccc2)n1
inactive: T-47D breast 87% | BT-549 breast 96.2% | MDA-MB-435 melanoma 101% | MCF7 breast 88.2% | HCT-116 colon 95.7% | HCC-2998 colon 95% | KM12 colon 81.3%

Nc1cc2c([nH]c[n+]2CC#CCCl)c(SCC#CCCl)n1
active: T-47D breast -60.1% | BT-549 breast -91.2% | MDA-MB-435 melanoma -34.2% | SW-620 colon -27.2% | HCT-116 colon -98.6% | HCC-2998 colon -96.9% | KM12 colon -80.2%

CC(C)(C)n1cc(-c2ccnc(NCCCNS(=O)(=O)c3cccc(F)c3)c2)c(-c2cccc(O)c2)n1
inactive: T-47D breast 35.7% | BT-549 breast 67.4% | MDA-MB-435 melanoma 61.2% | MCF7 breast 21.6% | HCT-116 colon 47.1% | HCC-2998 colon 15.7% | KM12 colon 26.5%

Fc1ccc(-c2nc(-c3nc4ncccc4[nH]3)cc3c2[nH]c2ccccc23)cc1F
inactive: T-47D breast 51.7% | BT-549 breast 84% | SW-620 colon 102% | MCF7 breast 38.7% | HCT-116 colon 30.3% | HCC-2998 colon 100% | KM12 colon 71.9%

C=C[C@@H]1C[C@@H]2Cc3ccccc3N1O2
inactive: T-47D breast 110% | BT-549 breast 114% | SW-620 colon 102% | MCF7 breast 111% | HCT-116 colon 101% | HCC-2998 colon 114% | KM12 colon 110%

NC1N=C(SCC(=O)N2CCN(c3cc4c(cc3F)c(=O)c(C(=O)O)cn4C3CC3)CC2)NC(=O)/C1=C/c1ccc(Cl)cc1 (stereo unspecified)
inactive: T-47D breast 97.9% | BT-549 breast 122% | SW-620 colon 104% | MCF7 breast 105% | HCT-116 colon 101% | HCC-2998 colon 109% | KM12 colon 107%

Cn1ccc(Nc2nccc(Oc3ccc(C(=O)Nc4cccc(F)c4)c(Cl)c3)n2)c1
inactive: T-47D breast 38.8% | BT-549 breast 80.5% | SW-620 colon 85.4% | MCF7 breast 85.9% | HCT-116 colon 86.8% | HCC-2998 colon 81.9% | KM12 colon 102%

C=C1C(=O)O[C@H]2[C@H]1CC/C(Cn1cc(CNC(=O)Cc3cn(C(=O)c4ccc(Cl)cc4)c4ccc(OC)cc34)nn1)=C\CC[C@@]1(C)O[C@@H]21
inactive: KM12 colon 41.9%
active: T-47D breast -61.6% | BT-549 breast -3.93% | SW-620 colon -67.4% | MCF7 breast -62.7% | HCT-116 colon -95% | HCC-2998 colon 8.2%

CC(=O)Nc1scc[n+]1Cc1ccccc1
inactive: T-47D breast 102% | BT-549 breast 103% | SW-620 colon 105% | MCF7 breast 98.4% | HCT-116 colon 102% | HCC-2998 colon 103% | KM12 colon 105%

COc1ccc(C2=Nn3c(nnc3-n3nc(C)cc3C)SC2)cc1
active: HCT-116 colon 5.57% | HCC-2998 colon 4.24%
inactive: T-47D breast 77.6% | BT-549 breast 18.6% | SW-620 colon 21.7% | MCF7 breast 16.9% | KM12 colon 10%

CCCCN(CCCC)C(=N)c1ccnc2ccccc12
inactive: T-47D breast 118% | BT-549 breast 120% | HCT-116 colon 104% | HCC-2998 colon 102%

CCC(=O)Oc1ccc(/C(=C(/C)Cc2cccc(OC)c2)c2ccc(OCCN(C)C)cc2)cc1
inactive: T-47D breast 86.7% | BT-549 breast 95.7% | SW-620 colon 74.2% | MCF7 breast 45.1% | HCT-116 colon 71.8% | HCC-2998 colon 95.1% | KM12 colon 86.3%

COC(=O)c1cc2cc(-c3ccc(OC)cc3)cnc2[nH]1
inactive: T-47D breast 34.1% | BT-549 breast 18.6% | SW-620 colon 18.6% | MCF7 breast 15.9% | HCT-116 colon 13.8% | HCC-2998 colon 51.1% | KM12 colon 11.4%
